Experimental data from PubChem BioAssay.
Activity calls are given as the source filed them.

Tests used:
[1] = biological target: Albumin (Bos taurus) (UniProt P02769); assay: bovine serum albumin binders on microarray, profiling panel, artefact control for SMM control protein annotation, biochemical, small-molecule microarray, Alexa647 label, 635/667 nm fluorescence (AID 1118); conditions: BSA-A647 binding, fluorescence 635 nm, higher = more signal;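 further: score merges 667 nm emission intensity and signal-to-noise per printed compound spot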
Chain of Albumin (Bos taurus) (P02769 whole entry, looked up): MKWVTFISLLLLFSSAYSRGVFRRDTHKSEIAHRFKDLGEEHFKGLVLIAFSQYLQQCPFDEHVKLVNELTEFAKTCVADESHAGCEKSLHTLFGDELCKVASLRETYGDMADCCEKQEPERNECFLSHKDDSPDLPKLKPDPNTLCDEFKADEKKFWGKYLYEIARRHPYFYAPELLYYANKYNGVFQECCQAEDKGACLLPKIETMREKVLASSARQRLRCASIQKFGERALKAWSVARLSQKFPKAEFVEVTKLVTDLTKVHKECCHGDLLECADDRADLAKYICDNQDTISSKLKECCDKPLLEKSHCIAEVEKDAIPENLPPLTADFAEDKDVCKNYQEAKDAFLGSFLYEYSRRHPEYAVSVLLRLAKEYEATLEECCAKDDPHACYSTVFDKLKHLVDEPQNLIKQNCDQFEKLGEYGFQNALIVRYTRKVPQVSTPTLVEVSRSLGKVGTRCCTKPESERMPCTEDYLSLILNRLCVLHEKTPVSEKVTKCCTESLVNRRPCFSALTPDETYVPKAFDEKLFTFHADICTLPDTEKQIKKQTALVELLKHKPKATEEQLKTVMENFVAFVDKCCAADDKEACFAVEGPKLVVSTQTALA

[2] = small-molecule microarray binders of probe aXIP, primary screen, biochemical, NeuroSMM set, 635/667 nm fluorescence (AID 1119); conditions: higher = more signal, called active from +8 up or from −8 down;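 further: probe is the protein aXip251-270 applied at 1 µg/mL to compound-printed slides; binding of probe to printed compounds measured as 667 nm fluorescence plus signal to noise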
[3] = small-molecule binders of probe aNOTCH3, primary screen, biochemical, small-molecule microarray, 635/667 nm fluorescence (AID 1120); conditions: higher = more signal;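 further: probe is a biotin-tagged antibody raised against NOTCH3 rather than NOTCH3 protein; score merges spot fluorescence near 667 nm with spot signal to noise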
[4] = small-molecule binders of probe aNOTCH2, primary screen, biochemical, small-molecule microarray, 635/667 nm fluorescence (AID 1121); conditions: higher = more signal;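 further: score merges feature fluorescence read at 667 nm with its signal to noise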
[5] = biological target: Carbonic anhydrase 2 (Homo sapiens) (UniProt P00918); assay: CAII small-molecule binders, profiling panel, biochemical, small-molecule microarray, Alexa647-labelled CAII (AID 1122); conditions: CAII-A647 binding fluorescence, higher = more signal
[6] = COS7 lysate on small-molecule microarray, probe aHis, 635 nm (AID 1123); conditions: COS7 cell lysate, fluorescence, higher = more signal;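 further: z-score combines 667nm fluorescence intensity with signal-to-noise per printed compound spot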
[7] = compound binding in COS7 lysate, probe aLAP1, primary screen, cell lysate, small-molecule microarray (AID 1124); conditions: probe aLAP1, fluorescence, higher = more signal;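 further: lysate comes from COS7 cells expressing LAP1 and is applied at 0.3 µg/mL; score merges spot fluorescence near 667 nm with signal-to-noise over triplicate slides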
[8] = system: Sam68 (KHDRBS1); assay: Sam68 small-molecule binders, primary screen, biochemical, small-molecule microarray, 635 nm fluorescence (AID 1125); conditions: small-molecule microarray binding, higher = more signal;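 further: score merges 667 nm channel intensity with signal to noise over triplicate slides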
[9] = system: Chordin-like protein 2 (CHRDL2); assay: CHRDL2 small-molecule binders, primary screen, biochemical, small-molecule microarray, 635 nm fluorescence (AID 1126); conditions: small-molecule microarray binding, fluorescence 635 nm; higher = more signal;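 further: printed compound slides probed with Chrdl2 protein at 4 µg/mL for 1 h at 4 C; score merges 667 nm emission intensity with signal to noise over three replicate slides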
[10] = biological target: Concanavalin-A (Canavalia ensiformis) (UniProt P02866); assay: ConA small-molecule binders, primary screen, artefact control for SMM control protein annotation, biochemical, small-molecule microarray, Alexa647 label, 635 nm (AID 1127); conditions: ConA-A647 binding fluorescence, higher = more signal;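 further: z combines 667 nm emission intensity with signal-to-noise across three replicate slides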
Chain of Concanavalin-A (Canavalia ensiformis) (P02866 whole entry, looked up): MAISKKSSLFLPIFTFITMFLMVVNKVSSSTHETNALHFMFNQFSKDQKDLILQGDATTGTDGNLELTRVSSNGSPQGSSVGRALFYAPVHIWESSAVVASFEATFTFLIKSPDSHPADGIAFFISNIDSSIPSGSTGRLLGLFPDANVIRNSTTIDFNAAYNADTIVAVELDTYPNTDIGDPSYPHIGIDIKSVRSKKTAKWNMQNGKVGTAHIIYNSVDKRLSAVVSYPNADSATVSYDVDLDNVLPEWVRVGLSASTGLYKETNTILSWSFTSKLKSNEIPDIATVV

[11] = anti-His antibody binders, primary screen, artefact control for SMM control protein annotation, biochemical, small-molecule microarray, 635 nm fluorescence (AID 1128); conditions: anti-His Alexa647 antibody binding, higher = more signal;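 further: score merges feature fluorescence with signal-to-noise for each printed compound spot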
[12] = system: Human papillomavirus type 1a E7 protein (residues 1-88); assay: HPV1a E7 small-molecule binders, primary screen, biochemical, small-molecule microarray, residues 1-88, 635 nm (AID 1129); conditions: small-molecule microarray binding, fluorescence 635 nm; higher = more signal
[13] = biological target: Focal adhesion kinase 1 (Homo sapiens) (UniProt Q05397); assay: small-molecule microarray binders of FAK, primary screen, biochemical, 635/667 nm fluorescence, BSA, DTT (AID 1130); conditions: PTK2 binding, 635 nm fluorescence, higher = more signal;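 further: composite of spot emission at 667 nm and signal to noise over triplicate slides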
Chain of Focal adhesion kinase 1 (Homo sapiens) (Q05397 whole entry, looked up): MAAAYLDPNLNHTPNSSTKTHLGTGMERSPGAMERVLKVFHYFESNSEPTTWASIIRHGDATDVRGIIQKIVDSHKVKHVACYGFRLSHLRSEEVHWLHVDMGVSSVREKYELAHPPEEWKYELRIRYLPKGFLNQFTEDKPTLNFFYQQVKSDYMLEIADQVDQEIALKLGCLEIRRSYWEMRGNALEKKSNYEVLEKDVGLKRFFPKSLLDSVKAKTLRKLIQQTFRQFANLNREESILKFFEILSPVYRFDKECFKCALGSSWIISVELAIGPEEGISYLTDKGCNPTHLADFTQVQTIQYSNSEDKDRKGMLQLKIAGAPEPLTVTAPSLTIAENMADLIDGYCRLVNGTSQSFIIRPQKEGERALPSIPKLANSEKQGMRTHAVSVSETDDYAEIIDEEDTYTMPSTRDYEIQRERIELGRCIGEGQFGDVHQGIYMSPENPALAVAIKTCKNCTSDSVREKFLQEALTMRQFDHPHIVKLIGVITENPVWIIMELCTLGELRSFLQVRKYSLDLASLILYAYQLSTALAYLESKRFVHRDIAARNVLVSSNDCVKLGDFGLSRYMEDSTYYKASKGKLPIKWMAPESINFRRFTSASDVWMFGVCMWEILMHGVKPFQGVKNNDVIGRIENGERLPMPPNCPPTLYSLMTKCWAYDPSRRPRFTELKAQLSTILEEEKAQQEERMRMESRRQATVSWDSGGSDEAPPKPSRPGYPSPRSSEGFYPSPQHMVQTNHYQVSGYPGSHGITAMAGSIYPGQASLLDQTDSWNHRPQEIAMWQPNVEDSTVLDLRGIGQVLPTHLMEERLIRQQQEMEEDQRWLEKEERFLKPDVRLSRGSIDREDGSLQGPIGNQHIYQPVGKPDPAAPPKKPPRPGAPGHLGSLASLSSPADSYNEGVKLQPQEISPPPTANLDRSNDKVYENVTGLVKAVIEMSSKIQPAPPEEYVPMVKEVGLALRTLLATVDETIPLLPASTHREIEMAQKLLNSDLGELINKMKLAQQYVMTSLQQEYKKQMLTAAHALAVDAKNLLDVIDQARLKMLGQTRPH

[14] = system: Fibrinogen (Alexa647-labelled); assay: fibrinogen binders on compound microarrays, profiling panel, artefact control for SMM control-protein annotation, biochemical, small-molecule microarray, 635/667 nm fluorescence (AID 1131); conditions: fibrinogen-A647 binding fluorescence, higher = more signal;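 further: z-score merges 667 nm fluorescence with per-spot signal-to-noise over triplicate slides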
[15] = biological target: Follistatin (Homo sapiens) (UniProt P19883); assay: follistatin binders on small-molecule microarrays, primary screen, biochemical, small-molecule microarray, 635/667 nm fluorescence (AID 1132); conditions: FST binding, 635 nm fluorescence, higher = more signal
Chain of Follistatin (Homo sapiens) (P19883 whole entry, looked up): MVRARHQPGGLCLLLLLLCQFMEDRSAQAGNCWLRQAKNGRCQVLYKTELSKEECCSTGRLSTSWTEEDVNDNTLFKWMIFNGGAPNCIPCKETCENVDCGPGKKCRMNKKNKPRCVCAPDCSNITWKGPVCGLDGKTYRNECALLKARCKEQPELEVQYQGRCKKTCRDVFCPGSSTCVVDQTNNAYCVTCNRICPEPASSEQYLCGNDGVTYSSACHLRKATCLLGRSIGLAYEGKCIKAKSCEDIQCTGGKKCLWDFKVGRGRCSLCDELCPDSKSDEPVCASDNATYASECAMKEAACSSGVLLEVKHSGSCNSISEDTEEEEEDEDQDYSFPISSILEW

[16] = biological target: Fibroblast growth factor 2 (Homo sapiens) (UniProt P09038); assay: FGF2 binders on small-molecule microarrays, primary screen, biochemical, small-molecule microarray, 635/667 nm fluorescence (AID 1133); conditions: small-molecule microarray binding, FGF2, fluorescence 635/667; higher = more signal
Chain of Fibroblast growth factor 2 (Homo sapiens) (P09038 whole entry, looked up): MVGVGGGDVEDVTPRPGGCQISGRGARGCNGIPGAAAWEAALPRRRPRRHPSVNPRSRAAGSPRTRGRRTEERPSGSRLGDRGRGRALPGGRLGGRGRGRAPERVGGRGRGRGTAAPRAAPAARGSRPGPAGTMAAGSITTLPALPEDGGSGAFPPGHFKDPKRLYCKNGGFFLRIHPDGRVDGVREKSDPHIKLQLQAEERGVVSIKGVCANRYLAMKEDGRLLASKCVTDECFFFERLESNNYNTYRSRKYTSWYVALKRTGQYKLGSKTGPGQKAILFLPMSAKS

[17] = mitochondrial membrane potential change in A549 cells, profiling panel, cell-based, JC-1 fluorescence, basal, 24 h, 100 nL (AID 1138); conditions: higher = more signal;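 further: A549 lung adenocarcinoma cells under basal conditions with no added stimulus; test concentration not given here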
[18] = system: Lefty1; assay: Lefty1 binders on small-molecule microarrays, primary screen, biochemical, small-molecule microarray, 635/667 nm fluorescence (AID 1139); conditions: small-molecule microarray binding, fluorescence 635/667; higher = more signal
[19] = system: wheat germ agglutinin (Triticum aestivum), Alexa647-labelled; assay: wheat germ agglutinin binders on compound microarrays, profiling panel, artefact control for SMM control-protein annotation, biochemical, small-molecule microarray, 635/667 nm fluorescence (AID 1140); conditions: WGA-A647 binding, 635 nm fluorescence, higher = more signal;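 further: score merges 667 nm feature emission with signal to noise over triplicate slides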
[20] = biological target: Luciferin 4-monooxygenase (Photinus pyralis) (UniProt P08659); assay: firefly luciferase enzyme inhibitors, primary screen, biochemical, luminescence, purified enzyme, 2006 set (AID 1141); conditions: SteadyGlo luminescence, 30 min, higher = more signal, called active from +8 up or from −8 down;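 further: cell-free assay with purified firefly luciferase at 100 ng per well in PBS; test concentration not given here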
Chain of Luciferin 4-monooxygenase (Photinus pyralis) (P08659 whole entry, looked up): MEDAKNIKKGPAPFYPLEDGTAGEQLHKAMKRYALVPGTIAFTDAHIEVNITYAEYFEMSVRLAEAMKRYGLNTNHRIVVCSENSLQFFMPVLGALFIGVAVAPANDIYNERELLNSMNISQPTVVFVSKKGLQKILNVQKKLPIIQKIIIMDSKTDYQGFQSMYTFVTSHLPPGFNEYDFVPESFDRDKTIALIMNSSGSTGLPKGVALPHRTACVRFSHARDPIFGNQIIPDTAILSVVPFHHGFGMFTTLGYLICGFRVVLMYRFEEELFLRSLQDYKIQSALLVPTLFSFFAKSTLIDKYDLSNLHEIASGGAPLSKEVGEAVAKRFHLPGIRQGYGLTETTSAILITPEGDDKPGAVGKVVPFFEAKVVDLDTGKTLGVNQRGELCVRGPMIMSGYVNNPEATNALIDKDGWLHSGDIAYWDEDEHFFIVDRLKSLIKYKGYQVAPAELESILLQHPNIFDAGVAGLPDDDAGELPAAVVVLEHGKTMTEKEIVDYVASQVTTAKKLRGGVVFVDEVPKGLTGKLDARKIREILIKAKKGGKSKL

Structure (SMILES)	composite z-score [1]	composite Z-score [2]	composite z-score [3]	composite z-score [4]	composite z-score [5]	composite z-score [6]	composite z-score [7]	composite z-score [8]	composite z-score [9]	composite z-score [10]	composite z-score [11]	composite z-score [12]	composite z-score [13]	composite z-score [14]	composite z-score [15]	composite z-score [16]	z-score [17]	composite z-score [18]	composite z-score [19]	z-score [20]
CCOC(=O)[C@H](CC(C)C)NC(=O)CCC1CC(OC(=O)NCCc2ccc(F)cc2)CC2(CCCC(COC(=O)NCCCN3CCCC3=O)O2)O1 (stereo not given in full)	0.353	0.0886 (inactive)	-0.179	-0.0839	0.325	0.619	0.16	0.883	0.473	0.0423	0.969	0.635	0.0501	0.958	1.25	0.304	-0.114	0.766	0.205	0.564 (inactive)
O=C1[C@H]2[C@H]3[C@H](O)[C@H](O)CC(=NOC[C@@H](O)COCc4ccco4)[C@@H]3CC[C@H]2C(=O)N1C1CCCCC1	0.0451	-0.415 (inactive)	0.149	-0.251	0.057	-0.39	-0.0177	0.827	1.52	-0.421	0.0182	-0.244	-0.569	-0.811	1.22	1.37	-0.144	1.58	-0.284	0.0055 (inactive)
COc1ccc(OC[C@@H]2CC3[C@@H](c4ccc(Br)cc4)[C@H](C)CC[C@H]3C(=O)O2)cc1 (stereo not given in full)	0.733	-0.644 (inactive)	-0.023	-0.18	-0.117	-0.037	0.196	-0.218	0.584	-0.758	-1.08	-0.291	-0.0102	0.563	0.57	0.29	-0.296	0.74	0.282	0.294 (inactive)
CCN1C(C)=C(C(=O)OC)[C@@H](c2ccccc2)N2C(=O)[C@](O)(C(=O)OC)CC(C(C)=O)=C12	-0.428	-0.686 (inactive)	-0.15	-0.207	-0.174	-0.0478	-0.152	-0.37	0.285	0.29	-1.01	0.127	0.0644	0.123	0.398	0.0171	1.07	0.638	0.278	-0.695 (inactive)
COC(=O)CC=C[C@@H](C)[C@@H](C=NOC[C@@H](O)COCc1ccco1)NS(=O)(=O)c1ccc(C)cc1	-1.17	-0.553 (inactive)	-0.169	-0.0854	-0.485	-1.36	-0.504	-0.866	1.52	-2.76	0.13	-1.94	-0.432	-1.03	1.29	0.542	-0.383	0.915	-0.681	0.167 (inactive)
O=C1[C@H]2[C@H]3[C@H](O)[C@H](O)CC(=NO[C@@H]4O[C@H](CO)[C@@H](O)[C@H](O)[C@H]4O)[C@@H]3CC[C@H]2C(=O)N1C1CCCCC1	-0.156	0.178 (inactive)	0.0876	-0.141	-0.121	0.139	-0.1	0.317	0.629	0.601	-0.293	0.486	-0.0408	0.384	0.284	0.415	0.76	0.578	0.0714	-0.33 (inactive)
CC(C)=CCCC(C)=CCON=C1[C@H]2CCn3c(=O)n(-c4ccccc4)c(=O)n3[C@H]2[C@H](O)[C@@H]2O[C@H]12	0.271	0.0213 (inactive)	0.185	-0.14	0.464	1.18	0.353	1.22	1.02	0.763	0.645	1.14	0.274	0.712	1.19	0.765	0.334	0.808	0.505	-0.416 (inactive)
